Compounds with a hit are over-represented: about 4.7% of the library has one in this group of screens.
ALR H2O2 inh = human ALR oxidase inhibition via reduced H2O2 | P55789 | purified ALR, DTT oxidation, H2O2 HRP-luminol luminescence | inhibition, % (test concentration not listed) | 290,000 tested, 3.8% active | AID 485317;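 active means mean replicate inhibition above about 79%, with every replicate also reaching it, limit read from the data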
UBC9 SUMO inh = inhibitors of human SUMOylation (UBC9); HTRF SUMOylation assay, SAE1/SAE2 + UBC9, in vitro; inhibition, % at 35 µM; 290,000 tested, 0.36% active; AID 2006; in the data active means inhibition above about 50%, passing the limit was not always enough
Efflux pump mplx = antifungal efflux pump inhibition, Nile Red retention; S. cerevisiae Candida pump triplex; AID 485275; 330,000 tested, 0.44% active; inhibition, % at 10 µM;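 active means plate passing quality check with inhibition over a set limit, or well fluorescence over plate mean plus 4 SD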;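 further: Nile Red retained in pooled yeast measured as flow cytometry median fluorescence; 0% = buffer negative control and 100% = Enniatin B positive control; higher means more Nile Red kept so more efflux inhibition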
eIF4H FP inh = inhibitors of RNA binding by human eIF4H. Q15056. eIF4H fluorescence polarization binding assay. inhibition, % at 35 µM. 290,000 tested, 0.94% active;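 further: calls also rest on retests at 20 µM and on dose response follow-up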
PABP FP inh = PABP-poly(A) binding inhibition. P11940. PABP-poly(A) RNA binding, fluorescence polarization. inhibition, % at 35 µM. 290,000 tested, 1% active. AID 2014;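 further: calls also rest on retests at 20 µM and on dose response follow-up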
Target sequence (P11940 whole entry, looked up): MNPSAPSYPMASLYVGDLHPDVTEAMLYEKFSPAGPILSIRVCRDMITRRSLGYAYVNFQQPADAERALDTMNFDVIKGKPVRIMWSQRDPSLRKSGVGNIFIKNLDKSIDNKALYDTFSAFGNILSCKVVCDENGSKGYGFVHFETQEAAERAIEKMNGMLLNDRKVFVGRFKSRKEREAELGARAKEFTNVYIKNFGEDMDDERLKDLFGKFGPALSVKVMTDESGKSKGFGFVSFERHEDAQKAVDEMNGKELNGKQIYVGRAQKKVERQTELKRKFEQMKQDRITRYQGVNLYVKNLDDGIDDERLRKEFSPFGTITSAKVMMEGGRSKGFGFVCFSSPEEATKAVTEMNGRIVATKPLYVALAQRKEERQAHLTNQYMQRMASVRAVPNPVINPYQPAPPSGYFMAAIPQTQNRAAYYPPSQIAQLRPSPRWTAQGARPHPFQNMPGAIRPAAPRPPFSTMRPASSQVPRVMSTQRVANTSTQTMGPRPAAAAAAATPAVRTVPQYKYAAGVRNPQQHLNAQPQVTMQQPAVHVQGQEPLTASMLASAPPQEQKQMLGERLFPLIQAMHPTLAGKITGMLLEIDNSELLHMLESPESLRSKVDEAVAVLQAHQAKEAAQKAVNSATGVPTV
PABP1 MLLE inh = inhibitors of microRNA-mediated deadenylation, human PABP1 MLLE binding. AID 588489. GST-MLLE / FITC-PAM2 fluorescence polarization. 360,000 tested, 0.36% active. inhibition, % at 20 µM; in the data active means inhibition above about 35%, passing the limit was not always enough;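 further: plate controls were DMSO wells with GST-MLLE for no effect and wells lacking GST-MLLE protein for full effect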
* marks the source's active call; other numbers are inactive results; ? = inconclusive; · = no result shown. Unless noted, how the calls were made is not given here.

SMILES	ALR H2O2 inh	UBC9 SUMO inh	Efflux pump mplx	eIF4H FP inh	PABP FP inh	PABP1 MLLE inh
CCN1CCN(S(=O)(=O)c2c(C)[nH]c(C)c2C(=O)N2CCCCC2)CC1	-3.1	8.7	-0.2	81.5	2.0	-3.4
COc1cccc(C(=O)Nc2cc3c(cc2N2CCCC2)n(C)c(=O)n3C)c1	99.2*	10.6	0.3	3.6	-10.7	18.1
COc1ccc(N2CCN(C(=O)CN(CCc3ccccc3)S(C)(=O)=O)CC2)cc1	87.8*	-11.0	0.0	1.5	-3.9	11.7
COc1ccc(/C=N/Nc2nnc(Cc3ccccc3)c(=O)[nH]2)cc1OC	6.1	3.6	0.1	?	1.1*	0.8
Cc1ccc(Cl)c(OCC(=O)Nc2cc(S(=O)(=O)N3CCOCC3)ccc2N2CCCC2)c1	4.7	1.0	0.6	-9.7	-4.6	-5.7
CC[C@H]1C(=O)[C@@H](Cc2ccccc2)[C@@H]2CCN3C(=O)CCC[C@H]1[C@H]23	·	·	·	·	·	-6.9
O=C(C1CC1)N1CCc2cc(Br)cc(S(=O)(=O)NCc3ccccn3)c21	-1.3	10.1	-0.1	0.4	-7.6	-6.3
O=c1c(-c2ccc(Br)cc2)[n+]([O-])c2ccccc2n1OCc1ccccn1	-4.3	18.5	0.0	-0.9	-11.7	-7.6
Cc1cc(N(C)Cc2ccccc2)nc2cc(O)ccc12	97.9*	11.1	0.8	-5.0	-4.1	-9.1
CCc1nc2c(OCc3ccc(F)cc3)cccn2c1N(C)C(=O)c1ccc(C)cc1	·	·	·	·	·	0.9
CCCc1cc(=O)[nH]c(SCC(=O)Nc2ccc(N3CCCCC3)cc2)n1	27.7	·	0.0	·	·	-9.4
COC1=C(C)C(O)=C(C(=O)/C=C/c2ccccc2)C(=O)C1(C)C	97.5*	19.7	-0.1	-5.6	-4.7	-1.6
O=C1Nc2cc(Cl)cnc2N2CCCC12 (stereo not given)	-9.6	10.3	-0.2	61.0*	-18.1	4.2
COc1ccc(-c2[nH]c(-c3ccc(C(=O)O)cc3)nc2-c2ccccc2)cc1	98.6*	?	-0.1	1.2	14.3	1.6
COc1cc(/C=N/Nc2ncc(C(F)(F)F)cc2Cl)cc(OC)c1OC	-8.6	17.0	-0.1	-11.5	-12.0	-11.6
O=C(NCc1ccc2c(c1)OCO2)C(=O)NCC1OCCCN1S(=O)(=O)c1ccccc1 (stereo not given)	·	·	·	·	·	-3.8
O=C(CSc1ncnc2ccccc12)c1ccc2c(c1)OCCO2	98.9*	0.7	0.5	1.9	-15.2	22.9
CCC(=O)Nc1ccc(Cl)c(NC(=S)NC(=O)COc2ccc(Cl)cc2)c1	·	1.2	0.2	-3.1	5.8	14.8
O=C(O)Cc1c[nH]c2cccc(O)c12	16.5	?	0.0	88.3*	94.1*	-6.5
CN1C(=O)/C(=C/c2ccc(C(=O)Nc3ccc(O)cc3C(=O)O)cc2)SC1=S	97.4*	15.4	-0.1	-2.0	28.8	5.3
COc1ccccc1-c1nnc(Nc2nc3c(OC)cccc3s2)o1	-1.8	-21.8	-0.1	9.3	0.1	0.6
CC(=O)Nc1ccc(S(=O)(=O)NNC(=O)COc2ccc(C)cc2)cc1	-9.7	1.1	-0.2	4.8	-5.7	-4.0
O=C(O)c1ccc(COc2ccccc2C=C2C(=O)c3ccccc3C2=O)cc1	71.0	14.2	-0.1	0.2	56.2*	13.2
CC(=S)/C=C1\Sc2ccccc2N1C	83.2*	20.4	0.0	2.9	4.3	10.7
CCN(CC)C(=O)c1[nH]cnc1C(=O)Nc1ccccc1F	·	·	·	·	·	-3.6
SMILES	ALR H2O2 inh	UBC9 SUMO inh	Efflux pump mplx	eIF4H FP inh	PABP FP inh	PABP1 MLLE inh
O=C1NC(c2ccc(Cl)c([N+](=O)[O-])c2)Nc2ccccc21 (stereo not given)	-2.4	5.5	0.1	-2.7	8.7	-1.5
CC1CCC/C(=C\c2ccc(O)cc2)C1=O (stereo not given)	91.6*	·	-0.1	·	·	4.0
O=C(CN1C(=O)c2ccc([N+](=O)[O-])cc2C1=O)Nc1cc(S(=O)(=O)N2CCOCC2)ccc1Cl	-17.4	·	0.1	·	·	-0.6
Cc1ccc(C)c2c1c1ccccc1n2C	·	7.4	0.1	-2.2	11.4	8.4
CCCc1cc(=O)[nH]c(SCC(=O)c2cc(C)n(C)c2C)n1	97.8*	1.3	0.1	12.8	-2.5	19.5
Cc1ccc(C(=O)Nc2ccc(N3CCCC3)cc2)c(C)c1	1.9	-0.8	0.4	2.8	9.7	-25.8
COc1cccc(C2c3[nH]c4ccccc4c3C[C@H]3C(=O)N(CCCCCO)CC(=O)N23)c1 (stereo not given in full)	98.0*	-10.1	0.0	-6.5	4.3	2.4
O=C(CSc1nc2ccccc2s1)Nc1cc(C(=O)O)cc(C(=O)O)c1	99.3*	7.6	0.3	9.8	-16.3	38.2
COc1cccc2c(SCC(=O)N/N=C/c3ccccc3)cc(C)nc12	98.6*	20.5	-0.2	-10.9	-0.3	19.8
COc1ccc(OC)c(CCNC(=O)c2ccccc2NC(=O)C2=C(C)OCCS2)c1	-9.0	5.8	0.9	-15.8	-4.9	7.3
Nc1nnc(-c2cc3c(ccc4ccccc43)oc2=O)s1	·	65.5*	·	85.9*	-0.7	·
COc1ccc(C(=O)OCC(=O)NCC2CCCO2)cc1 (stereo not given)	-3.0	7.0	0.1	7.2	34.6	7.8
O=c1cc(CN2CCN(Cc3ccccc3)CC2)c2ccc(O)c(O)c2o1	99.5*	4.3	0.0	26.3	8.6	21.0
O=c1c(-c2ccc(O)cc2O)coc2cc(O)cc(O)c12	81.5*	10.2	-0.3	23.5	24.2	-3.5
C(=N\Nc1ccccc1)/c1ccc(N2CCOCC2)cc1	-34.7	26.2	0.1	-6.3	8.7	2.4
Cc1nnc(SCc2nc3sc4c(c3c(=O)[nH]2)CCCC4)[nH]c1=O	98.4*	17.9	0.1	3.4	7.5	-70.1
COc1ccccc1N1CCN(C(c2cccs2)C(C)NC(=O)c2cccnc2)CC1 (stereo not given)	97.9*	-0.3	0.0	1.9	2.1	1.6
COc1ccc(CC(=O)NCc2cccc(Cl)c2)cc1S(=O)(=O)N1CCOCC1	·	·	·	·	·	3.0
O=S(=O)(CS(=O)(=O)c1ccccc1)c1ccccc1	·	·	·	·	·	3.0
O=C(CCCCCNc1nc(=S)[nH]c2ccccc12)NCCC1=CCCCC1	-0.5	11.3	-0.1	-5.0	-4.6	-104.3
NNCCc1ccccc1	99.1*	-15.7	-0.2	-3.6	10.9	-10.0
O=C(c1ccco1)N1CCN(c2c([N+](=O)[O-])nn(-c3cccc(Cl)c3)[n+]2[O-])CC1	-26.1	18.9	-0.1	-9.4	-3.2	0.8
COC1OC2COC(c3ccccc3)OC2C2OC12 (stereo not given)	·	·	·	·	·	-3.5
Cc1cccc(NC(=O)CN2C(=O)N/C(=C\c3cccn3-c3cccc(C(=O)O)c3)C2=O)c1	9.4	5.9	0.0	57.3	-14.3	-87.2
Cc1cc(SCC(=O)N/N=C/c2ccc(O)c(O)c2)nc2ccccc12	·	6.3	0.5	28.2	5.0	0.6

High-throughput results: PubChem BioAssay, several laboratories
